From PubChem BioAssay (Tox21)
Activity calls are given as the source filed them. Unless noted, calls follow the shape of the dose curve; as a rule, active = well fitted curve in the direction sought with a large enough effect in the repeat runs; inconclusive = weak or mixed curves; inactive = no such curve, though single readings can be large; an effect the other way counts as inactive or inconclusive.

Assays:
[1] = qHTS assay to identify small molecule antagonists of the thyroid receptor (TR) signaling pathway (AID 743065); also: nearly all actives have a fitted effect of over 55% in size; also: potency is read from the fitted curve at half-maximal effect
Summary of the method: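 GH3.TRE-Luc rat pituitary cells (two TREs driving luciferase) were dosed with compound, then stimulated with 1 nM T3 (final) for 23.5 h at 37 C. ONE-Glo luminescence was the read-out, with CellTiter-Fluor fluorescence as the cytotoxicity counter-screen.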

[2] = system: thyroid hormone receptor (rat, GH3 cells); assay: qHTS assay to identify small molecule agonists of the thyroid receptor (TR) signaling pathway (AID 743066; calls by dose curve)
[3] = qHTS assay to identify small molecule antagonists of the estrogen receptor alpha (ER-alpha) signaling pathway - cell viability counter screen (AID 743074; calls by dose curve; also: nearly all actives have a fitted effect of over 45% in size; also: potency is read from the fitted curve at half-maximal effect)
[4] = qHTS assay to identify small molecule antagonists of the estrogen receptor alpha (ER-alpha) signaling pathway using the BG1 cell line - cell viability counter screen (AID 743081);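 also: compound given together with 17beta-estradiol as the ER stimulus; series mostly up to about 70 µM; nearly all actives have a fitted effect of over 45% in size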
Aromatase (Homo sapiens) = Aromatase (Homo sapiens) (UniProt P11511); assay: qHTS assay to identify aromatase inhibitors (AID 743083); also: nearly all actives have a fitted effect of over 55% in size; also: potency is read from the fitted curve at half-maximal effect
[5] = qHTS assay to identify aromatase inhibitors - cell viability counter screen (AID 743084);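 also: cells stimulated with testosterone during compound exposure; nearly all actives have a fitted effect of over 55% in size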
[6] = molecular target: Aryl hydrocarbon receptor (Homo sapiens) (UniProt P35869); assay: qHTS assay to identify small molecule that activate the aryl hydrocarbon receptor (AhR) signaling pathway (AID 743085); also: nearly all actives have a fitted effect of over 15% in size; also: potency is read from the fitted curve at half-maximal effect;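 as to activation: HG2L7.5c1 human HepG2 liver cells with stably integrated DRE-driven firefly reporter; series mostly up to about 70 µM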
Summary of the method: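 HepG2 cells (HG2L7.5c1) stably carrying a firefly luciferase reporter driven by 20 dioxin responsive elements were exposed to compound for 24 h at 37C after a 5 h settling period; luminescence rise (ONE-Glo) indicated activation.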

[7] = qHTS assay to identify small molecule that activate the aryl hydrocarbon receptor (AhR) signaling pathway - cell viability counter screen (AID 743086);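 also: HepG2 liver cells carrying the AhR DRE luciferase reporter; series mostly up to about 70 µM; nearly all actives have a fitted effect of over 45% in size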
Summary of the method: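 HepG2-AhR-luc (HG2L7.5c1) cells, 4000/well, treated 24 h at 37 C with compound; viability measured as CellTiter-Fluor fluorescence after 30 min in the same wells as the luciferase read.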

[8] = molecular target: Peroxisome proliferator-activated receptor gamma (Homo sapiens) (UniProt P37231); assay: qHTS assay to identify small molecule agonists of the peroxisome proliferator-activated receptor gamma (PPARg) signaling pathway (AID 743094; active = well fitted activation curve with a large enough effect in the signal ratio in the repeat runs, not every such curve was filed as active; inconclusive = weak or mixed curves, or effect the other way; inactive = no such curve, though single readings can be large or run the other way; the % refers to the signal ratio)
Summary of the method: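 Fluorescence-based beta-lactamase readout in HEK293H PPARg UAS-bla cells after 17 h compound exposure (37C) and 1 h B/G FRET substrate incubation at room temperature.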

[9] = molecular target: Peroxisome proliferator-activated receptor gamma (Homo sapiens) (UniProt P37231); assay: qHTS assay to identify small molecule antagonists of the peroxisome proliferator-activated receptor gamma (PPARg) signaling pathway (AID 743191; calls by dose curve; also: nearly all actives have a fitted effect of over 30% in size; also: potency is read from the fitted curve at half-maximal effect)
Summary of the method: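 GeneBLAzer PPARg UAS-bla HEK293H cells, 5 h post-plating, exposed to compounds 17 h at 37C. LiveBLAzer B/G FRET substrate added for 1 h at room temperature; beta-lactamase reporter read by fluorescence intensity.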

[10] = qHTS assay to identify small molecule antagonists of the peroxisome proliferator-activated receptor gamma (PPARg) signaling pathway - cell viability counter screen (AID 743194); also: nearly all actives have a fitted effect of over 55% in size
Summary of the method: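 Cytotoxicity counter screen in PPARg-bla HEK293H cells, same wells as reporter assay. Compounds plus 50 nM rosiglitazone (final) for 17 h at 37 C, then viability read by CellTiter-Glo luminescence.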

[11] = qHTS assay for small molecule agonists of the antioxidant response element (ARE) signaling pathway (AID 743202; active = well fitted activation curve with a large enough effect in the signal ratio in the repeat runs, not every such curve was filed as active; inconclusive = weak or mixed curves, or effect the other way; inactive = no such curve, though single readings can be large or run the other way; the % refers to the signal ratio; also: potency is read from the fitted curve at half-maximal effect)
Summary of the method: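 HepG2 ARE-bla cells; 16 h treatment at 37 C; FRET-based beta-lactamase fluorescence read after 2 h substrate incubation at room temperature.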

[12] = qHTS assay for small molecule agonists of the antioxidant response element (ARE) signaling pathway - cell viability counter screen (AID 743203; calls by dose curve; also: nearly all actives have a fitted effect of over 55% in size)
Summary of the method: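 Parallel cytotoxicity read-out for the ARE-bla screen: HepG2 reporter cells, 16 hrs with compounds, then CellTiter-Glo luminescence.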

[13] = qHTS assay for small molecule activators of the heat shock response signaling pathway - cell viability counter screen (AID 743209); also: nearly all actives have a fitted effect of over 50% in size; also: potency is read from the fitted curve at half-maximal effect
Summary of the method: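 To flag cytotoxic compounds, HSE-bla HeLa cells plated at 1500 cells/well were dosed for 5 h at 37 C, followed by the reporter FRET read and then CellTiter-Glo, with luminescence recorded 30 min after reagent addition.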

[14] = qHTS assay for small molecule activators of the heat shock response signaling pathway (AID 743210; active = well fitted activation curve with a large enough effect in the signal ratio in the repeat runs, with a control signal flat, not every such curve was filed as active; inconclusive = weak or mixed curves; the % refers to the signal ratio;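 also: HeLa cells with beta-lactamase reporter driven by heat shock elements; series mostly up to about 63 µM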)
Summary of the method: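 Following overnight attachment, HSE-bla HeLa cells received test compounds for 5 h at 37 C; beta-lactamase activity was then detected via FRET substrate fluorescence.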

[15] = molecular target: Estrogen receptor (Homo sapiens) (UniProt P03372); assay: qHTS assay to identify small molecule antagonists of the estrogen receptor alpha (ER-alpha) signaling pathway (AID 743069; active = well fitted curve in the direction sought with a large enough effect in the signal ratio in the repeat runs, not every such curve was filed as active; inconclusive = weak or mixed curves, or effect the other way; inactive = no such curve, though single readings can be large or run the other way; the % refers to the signal ratio; also: potency is read from the fitted curve at half-maximal effect)
Summary of the method: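 In this cell-based reporter format, GripTite HEK293 cells harbouring ER-alpha-UAS-bla were grown overnight with 2% charcoal-stripped FBS, dosed with DMSO-dissolved compounds, then challenged with 17beta-estradiol. After 18 hr at 37C, beta-lactamase activity was detected by FRET fluorescence.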

[16] = molecular target: Estrogen receptor (Homo sapiens) (UniProt P03372); assay: qHTS assay to identify small molecule agonists of the estrogen receptor alpha (ER-alpha) signaling pathway (AID 743075; calls by dose curve)
[17] = molecular target: Estrogen receptor (Homo sapiens) (UniProt P03372); assay: qHTS assay to identify small molecule agonists of the estrogen receptor alpha (ER-alpha) signaling pathway using the BG1 cell line (AID 743079); also: nearly all actives have a fitted effect of over 20% in size; also: potency is read from the fitted curve at half-maximal effect
[18] = qHTS assay to identify small molecule antagonists of the estrogen receptor alpha (ER-alpha) signaling pathway using the BG1 cell line (AID 743080; calls by dose curve;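 also: BG1 cells stimulated with 17beta-estradiol alongside compound; nearly all actives have a fitted effect of over 25% in size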; also: potency is read from the fitted curve at half-maximal effect)
Summary of the method: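 Seeding, 24 h rest, compound transfer from DMSO, 17beta-estradiol addition, 21.5 h incubation, CellTiter-Fluor (30 min, 37 C), then ONE-Glo (30 min, room temperature): this sequence was run on BG1-Luc-4E2 reporter cells.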

Measured: Potency

Sequence of Aryl hydrocarbon receptor (Homo sapiens) (P35869 whole entry, looked up): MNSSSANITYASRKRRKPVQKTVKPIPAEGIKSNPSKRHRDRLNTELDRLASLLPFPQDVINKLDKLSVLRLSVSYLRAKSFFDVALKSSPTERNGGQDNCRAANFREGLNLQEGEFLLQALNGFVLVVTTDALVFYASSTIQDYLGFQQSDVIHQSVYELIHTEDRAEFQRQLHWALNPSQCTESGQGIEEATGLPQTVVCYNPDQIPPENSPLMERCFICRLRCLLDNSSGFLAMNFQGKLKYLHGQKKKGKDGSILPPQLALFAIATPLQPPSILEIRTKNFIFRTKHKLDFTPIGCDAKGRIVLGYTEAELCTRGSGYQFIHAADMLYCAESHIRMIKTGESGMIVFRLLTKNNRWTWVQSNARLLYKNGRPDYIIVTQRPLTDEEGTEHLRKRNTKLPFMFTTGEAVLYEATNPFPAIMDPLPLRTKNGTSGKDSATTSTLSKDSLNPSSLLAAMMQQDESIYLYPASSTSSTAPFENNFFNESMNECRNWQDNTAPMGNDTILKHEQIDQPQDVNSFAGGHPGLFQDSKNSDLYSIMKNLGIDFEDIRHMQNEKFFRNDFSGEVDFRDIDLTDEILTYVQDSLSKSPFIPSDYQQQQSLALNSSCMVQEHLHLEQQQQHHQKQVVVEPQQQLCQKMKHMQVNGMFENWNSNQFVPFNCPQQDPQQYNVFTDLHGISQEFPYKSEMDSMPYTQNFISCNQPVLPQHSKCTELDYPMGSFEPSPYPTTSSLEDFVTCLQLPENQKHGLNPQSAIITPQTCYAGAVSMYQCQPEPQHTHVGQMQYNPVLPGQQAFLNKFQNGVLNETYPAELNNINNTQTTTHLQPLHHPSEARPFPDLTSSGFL
Sequence of Aromatase (Homo sapiens) (P11511 whole entry, looked up): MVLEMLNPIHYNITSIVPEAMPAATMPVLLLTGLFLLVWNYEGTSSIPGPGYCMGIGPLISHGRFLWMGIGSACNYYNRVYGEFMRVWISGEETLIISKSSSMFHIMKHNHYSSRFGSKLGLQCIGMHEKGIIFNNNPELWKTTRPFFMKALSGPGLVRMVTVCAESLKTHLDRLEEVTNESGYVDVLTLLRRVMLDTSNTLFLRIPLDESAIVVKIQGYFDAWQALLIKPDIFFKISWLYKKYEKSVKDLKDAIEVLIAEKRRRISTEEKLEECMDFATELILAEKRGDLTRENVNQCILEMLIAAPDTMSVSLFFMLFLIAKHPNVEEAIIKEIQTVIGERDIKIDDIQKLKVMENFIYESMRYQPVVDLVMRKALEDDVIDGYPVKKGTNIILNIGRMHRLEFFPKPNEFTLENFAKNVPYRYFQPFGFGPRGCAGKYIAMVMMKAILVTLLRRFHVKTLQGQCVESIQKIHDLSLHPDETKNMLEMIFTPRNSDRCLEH
Sequence of Estrogen receptor (Homo sapiens) (P03372 whole entry, looked up): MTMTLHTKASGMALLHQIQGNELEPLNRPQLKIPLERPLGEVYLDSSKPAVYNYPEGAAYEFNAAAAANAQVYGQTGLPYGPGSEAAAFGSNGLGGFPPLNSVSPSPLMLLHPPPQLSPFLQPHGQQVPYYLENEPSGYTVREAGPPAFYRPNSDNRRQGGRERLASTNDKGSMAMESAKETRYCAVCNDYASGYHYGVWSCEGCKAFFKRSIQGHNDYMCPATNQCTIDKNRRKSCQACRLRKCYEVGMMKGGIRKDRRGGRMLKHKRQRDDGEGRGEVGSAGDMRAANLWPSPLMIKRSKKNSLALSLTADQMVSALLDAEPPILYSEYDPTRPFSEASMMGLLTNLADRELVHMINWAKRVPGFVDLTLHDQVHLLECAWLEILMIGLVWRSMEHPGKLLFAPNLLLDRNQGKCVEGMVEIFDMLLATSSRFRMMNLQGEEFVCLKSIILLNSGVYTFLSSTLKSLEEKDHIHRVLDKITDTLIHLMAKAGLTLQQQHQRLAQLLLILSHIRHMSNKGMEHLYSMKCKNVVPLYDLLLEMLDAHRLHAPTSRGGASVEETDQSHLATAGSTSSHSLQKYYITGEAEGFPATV
Sequence of Peroxisome proliferator-activated receptor gamma (Homo sapiens) (P37231 whole entry, looked up): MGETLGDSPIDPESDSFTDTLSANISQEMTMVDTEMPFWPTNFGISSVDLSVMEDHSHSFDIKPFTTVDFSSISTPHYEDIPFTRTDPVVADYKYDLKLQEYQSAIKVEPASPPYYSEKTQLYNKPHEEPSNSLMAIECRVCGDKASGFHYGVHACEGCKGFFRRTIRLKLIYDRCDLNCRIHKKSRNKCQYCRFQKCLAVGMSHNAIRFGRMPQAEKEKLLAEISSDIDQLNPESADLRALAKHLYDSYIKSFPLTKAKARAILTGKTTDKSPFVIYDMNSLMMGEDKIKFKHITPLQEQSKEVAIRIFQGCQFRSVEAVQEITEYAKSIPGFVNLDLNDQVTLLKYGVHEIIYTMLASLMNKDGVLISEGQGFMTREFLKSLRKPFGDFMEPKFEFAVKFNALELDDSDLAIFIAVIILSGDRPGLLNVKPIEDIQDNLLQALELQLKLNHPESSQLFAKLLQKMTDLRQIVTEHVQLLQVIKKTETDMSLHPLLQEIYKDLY

C1CCCCC1
not listed: [15] | [16] | [17] | [18]
inactive: all other assays above

CCN(CC)C(=O)N1CCN(C)CC1
not listed: [1] | [2] | [13] | [15] | [16] | [17] | [18]
inactive: all other assays above

CSCC[C@H](NC(=O)[C@H](Cc1c[nH]c2ccccc12)NC(=O)CCNC(=O)OC(C)(C)C)C(=O)N[C@@H](CC(=O)O)C(=O)N[C@@H](Cc1ccccc1)C(N)=O
not listed: [1] | [2] | [4] | [6] | [12]
inactive: all other assays above

CCCC(=O)OC(=O)CCC
not listed: [3] | [9] | [11] | [15] | [16] | [17] | [18]
inactive: all other assays above

CCCCCCCCCCCSCC(=O)O
active: [15] 54.9 µM [inconclusive] | [13] 49 µM
not listed: [1] | [2] | [8] | [9] | [11] | [14] | [17]
inactive: all other assays above

Cc1ccc2nc(N)[nH]c(=O)c2c1Sc1ccncc1
active: [1] 8.41 µM | [3] 3.01 µM | Aromatase (Homo sapiens) 9.44 µM | [6] 13.3 µM
inactive: [2] | [4] | [5] | [10] | [12] | [13] | [14]

Cc1oc(=O)oc1COC(=O)[C@@H]1N2C(=O)[C@@H](NC(=O)[C@H](N)c3ccccc3)[C@H]2SC1(C)C
inactive: [9] | [10] | [11] | [12] | [13] | [14]

CCCCCCCC/C=C\CCCCCCCC(=O)OCCO
active: [13] 64.9 µM
not listed: [1] | [11] | [14]
inactive: all other assays above

CC(C)(C)CCCCCCOC(=O)c1ccccc1C(=O)OCCCCCCC(C)(C)C
not listed: [2] | [3] | [6] | [11]
inactive: all other assays above

Nc1ccn([C@H]2CS[C@@H](CO)O2)c(=O)n1
inactive: [3] | [4] | Aromatase (Homo sapiens) | [5] | [6] | [7] | [12] | [13] | [14]

CCN(CC)CCOC(=O)C(c1ccccc1)c1ccccc1
not listed: [1] | [3] | [12] | [15] | [16] | [17] | [18]
inactive: all other assays above

COc1ccc(/C=C/C(=O)c2ccc(OC)cc2OC)cc1
active: [1] 26.6 µM | [9] 9.44 µM
not listed: [6] | [11] | [14] | [15] | [16] | [17] | [18]
inactive: all other assays above

CCNc1nc(N)nc(Cl)n1
inactive: [1] | [3] | [4] | [7] | [10] | [11] | [12] | [13] | [14]

CCN(CC)CC(=O)Nc1c(C)cccc1C(=O)OC
inactive: [10] | [11] | [12] | [13] | [14]

COC(=O)Nc1nc2ccc(C(=O)C3CC3)cc2[nH]1
inactive: [10] | [11] | [13]

CCCCCCCC/C=C/C(=O)O
inactive: [10] | [11] | [13] | [14]

CN=C(N)NC(=O)Nc1c(C)cccc1C
not listed: [1] | [2] | [4] | [13]
inactive: all other assays above

Cc1cc(CCCOc2c(C)cc(-c3noc(C(F)(F)F)n3)cc2C)on1
inactive: [9] | [10] | [12] | [14]

CCCCCCCC(=O)Oc1c(Br)cc(C#N)cc1Br
active: [18] 60.9 µM | Aromatase (Homo sapiens) 60.9 µM | [9] 34.5 µM
inactive: [2] | [16] | [4] | [7] | [11]

CCOC(=O)Oc1ccc(CCNC(=O)[C@H](CCSC)NC(C)=O)cc1OC(=O)OCC
inactive: [9] | [10] | [11] | [13] | [14]

Cc1ccc2c(c1[N+](=O)[O-])C(=O)c1ccccc1C2=O
active: [17] 3.78 µM | [6] 30 µM | [11] 6.73 µM
inactive: [2] | [3] | [16] | [4] | Aromatase (Homo sapiens) | [7] | [10] | [13] | [14]
